Source: PubChem (National Center for Advancing Translational Sciences (NCATS))
GAA glycogen mod – alters human alpha-glucosidase cleavage of glycogen; recombinant GAA, glycogen substrate, Amplex Red glucose oxidase fluorescence; Potency, µM (highest dose often 76.4 µM), for the others: at the top dose activity change, negative = inhibition, hits mostly inhibitors; actives 0.38% (n = 300,000);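 further: potency means the concentration at half of the fitted maximal effect; 0% = full enzyme reaction and -100% = no-enzyme basal signal; the screen sought inhibitors and activators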
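qHTS, 1536-well; enzyme 4 nM final; cpd up to 77 uM; substrate bovine liver glycogen 30 ug; 50 mM citrate/phosphate pH 5.0, 0.01% Tween-20; 37 C, 40 min; Amplex Red detection 45 min RT; Hill fit → AC50.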
GLA inh pH 4.5 – alpha-galactosidase A (human) inhibition, pH 4.5; P06280; AID 1467; activity change, negative = inhibition, % at 105 µM; purified enzyme, 4-MU-alpha-Gal fluorescence, pH 4.5; 230,000 tested, under 10 active;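 further: 0% = full activity with enzyme and -100% = basal without enzyme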
Target sequence (P06280 whole entry, looked up): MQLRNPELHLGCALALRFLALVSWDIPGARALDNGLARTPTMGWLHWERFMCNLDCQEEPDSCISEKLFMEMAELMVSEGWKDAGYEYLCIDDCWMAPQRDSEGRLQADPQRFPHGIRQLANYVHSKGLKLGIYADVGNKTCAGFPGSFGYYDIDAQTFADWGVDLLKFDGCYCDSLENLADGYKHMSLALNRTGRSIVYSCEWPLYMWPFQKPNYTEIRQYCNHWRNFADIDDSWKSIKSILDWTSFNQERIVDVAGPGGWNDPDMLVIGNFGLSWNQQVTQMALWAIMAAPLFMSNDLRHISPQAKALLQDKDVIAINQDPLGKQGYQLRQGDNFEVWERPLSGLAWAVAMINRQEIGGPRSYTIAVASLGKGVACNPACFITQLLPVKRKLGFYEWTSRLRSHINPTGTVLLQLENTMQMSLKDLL
N370S GC – N370S glucocerebrosidase modulation, Gaucher chaperone candidate. P04062. N370S GC spleen homogenate, 4MU-glucoside fluorescence. Potency, µM (highest dose often 59.4 µM), inactives show at the highest dose activity change, negative = inhibition, usual class: inhibitors. actives 0.092% (n = 330,000). AID 2101;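 further: potency means the concentration at half of the fitted maximal effect; 0% = full enzyme activity and -100% = no enzyme basal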
aGlu spleen mod – inhibitors or activators of human alpha-glucosidase in spleen homogenate; P10253; human spleen homogenate, 4-MU-alpha-glucoside fluorescence; Potency, µM (series often up to 79.9 µM), inactives show at the highest dose activity change, negative = inhibition, actives largely listed as inhibitors; actives 0.006% (n = 240,000); AID 2112;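 further: potency means the concentration at half of the fitted maximal effect; 0% = enzyme with vehicle and -100% = no enzyme basal signal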
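Enzyme source: human spleen homogenate, 1 ug/well. Buffer 50 mM citric acid/K phosphate pH 5.0, 0.01% Tween-20. 4-MU-alpha-glucoside 1 mM; 37 C x 40 min; NaOH/glycine stop; fluorescence.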
GLA spleen mod – alpha-galactosidase A (human) modulation; actives 0.008% (n = 240,000); AID 2107; human spleen homogenate, 4MU-alpha-Gal fluorescence, 40 min; P06280; Potency, µM (titrated, usually from 80 µM), inactives show at the top dose activity change, negative = inhibition, usual class: inhibitors;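 further: potency means the concentration at half of the fitted maximal effect; 0% = enzyme with vehicle and -100% = no enzyme basal signal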
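Human spleen homogenate (1 ug) as enzyme source, 4-methylumbelliferyl-alpha-D-galactopyranoside 1 mM final, citrate/phosphate pH 5.0 with 0.01% Tween-20. Compounds 40 min at 37C, NaOH/glycine stop; fluorescence Ex 365/Em 440, Hill-fit AC50.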
GAA inhib – alpha-glucosidase (human) inhibition; AID 1466; P10253; Potency, µM (series often up to 76.9 µM), inactives show top-dose activity change, negative = inhibition, actives largely listed as inhibitors; purified human GAA, 4-MU-alpha-glucoside fluorescence; actives 0.005% (n = 200,000);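 further: potency means the concentration at half of the fitted maximal effect; plate controls were uninhibited enzyme wells for no effect and no-enzyme background for full effect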
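Compounds are titrated up to 77 uM against 4 nM human enzyme. Substrate 4-methylumbelliferyl-alpha-D-pyranoside (400 uM) reacts 20 min at room temperature in pH 5.0 buffer; liberated 4-methylumbelliferone is read at 440 nm.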
Numbers without * were called inactive; ? = inconclusive; . = no result given; ! = repeats disagree; [ ] = another dose, or the depositor's remark. In the library only some 0.41% were active in any assay of this set; here they are far more common. The call rests on the fitted dose curve; in most records, active means well fitted curve in the direction sought with a large enough effect; inconclusive means small, poorly fitted or top-dose-only effect, or another doubt; inactive means no such curve, though single readings can be large; an effect the other way counts as inactive or inconclusive.

SMILES | GAA glycogen mod | GLA inh pH 4.5 | N370S GC | aGlu spleen mod | GLA spleen mod | GAA inhib
O=C(NNc1c2ccccc2nc2ccccc12)c1ccccc1O | 7% | 5 | 14% | -5% | 23% | -3%
O=S(=O)(c1ccc(Cl)cc1)N1CCN(c2nc(-c3cccs3)nc3ccccc23)CC1 | -7% | -9 | 0.45µM* | 5% | 10% | ?
COc1cc(/C=N/Nc2ccccn2)ccc1O | 25µM* | -5 | -14% | -4% | 0% | .
COc1cc(/C=N/NC(=O)c2cn(-c3cccc(C)n3)cn2)ccc1O | 25µM* | -14 | 16% | -4% | -6% | -32%
COc1ccc(CNC(=O)C2CCN(S(=O)(=O)c3c(C)noc3/C=C/c3cccs3)CC2)cc1 | 14%[76.3 µM] | . | . | . | . | .
COc1ccccc1CNC(=O)Cn1ncc2c(C)n(Cc3ccccc3Cl)c(C)c2c1=O | -16%[76.3 µM] | . | . | . | . | .
O=[N+]([O-])c1ccc(O)c(N=Cc2sc3ccccc3c2O)c1 | -12% | -10 | 3% | 1% | 10% | -7%
Cc1cccc(NC(=S)NNC(=O)c2nn(C)cc2Cl)c1 | ? | 1 | 10% | -2% | 7% | -9%
COc1cc(/C=C2/NC(=O)N(Cc3ccccc3F)C2=O)cc(OC)c1O | ? | ? | -17% | -14% | ? | ?
Cc1ccc(NC(=O)C(=O)c2cc(C)n(-c3ccc(F)cc3)c2C)cc1C | 7%[76.3 µM] | . | . | . | . | .
C=C(C)C(O)/C=C/c1ccc(OC)cc1 (configuration not stated) | . | . | 3%[12.8 µM] | 6%[17.4 µM] | 2%[17.5 µM] | .
COC(=O)Cc1ccc(O)c(N)c1 | 5.6µM* | 6 | 7% | 6% | 0% | 4%
COC(=O)c1cn(CCOc2ccccc2)c2ccccc12 | -7% | -4 | 26% | 3% | -9% | -6%
CN=c1scc(C)n1/N=C/c1ccc(O)c(O)c1O | 11µM* | -6 | . | -14% | -7% | -14%
CO[C@H]1COC(=O)[C@H](C)NC(=O)C/C=C\[C@@H](C)[C@@H](NS(=O)(=O)c2ccc(C)cc2)COC(=O)C/C=C\[C@@H]1C | . | . | 5%[12.8 µM] | 1%[17.4 µM] | 0%[17.5 µM] | .
CCOc1ccc(-n2c(=O)c3c(C)c(C)sc3n(CC(=O)C(C)(C)C)c2=O)cc1 | -4%[76.3 µM] | . | . | . | . | .
Cc1cc(C(=O)NNC(=S)Nc2ccccc2)nn1C | 3.5µM* | -10 | -1% | -5% | 3% | 12%
O=C(c1nc(-c2ccc(Cl)cc2)n2c1CCCCC2)N1CCN(c2ccccc2F)CC1 | -10%[76.3 µM] | . | . | . | . | .
Cc1sc2ncnc(Nc3ccc(O)cc3)c2c1C | ? | 0 | 11µM* | 3% | 13% | -4%[15.4 µM]
CCc1cc2c(nc1CC)CCN(CC/C(C)=N/O[C@@H](C)CN1CCCCc3nc(C)c(C)cc31)C2 | . | . | 1%[12.8 µM] | -5%[17.4 µM] | -7%[17.5 µM] | .
O=C(CSc1cn(CCNC(=O)c2ccccc2F)c2ccccc12)Nc1ccc2c(c1)OCCO2 | 8%[76.3 µM] | . | . | . | . | .
COc1cccc(CNn2c(-c3cccc(C)c3)nc3ccccc3c2=O)c1O | 31µM* | -1 | 8% | -8% | -9% | -1%
Cc1c(N=Cc2ccc(Cl)o2)c(=O)n(-c2ccccc2)n1C | 4.5µM* | -24 | 1% | 2% | 5% | -9%
COc1ccc(/C=N/Nc2nonc2N)cc1OC | 16µM* | 8 | 24% | 3% | 7% | 0%
CCOC(=O)c1c(CSc2ccccc2)n(C)c2cc(Br)c(OCC(O)CNC(CO)(CO)CO)cc12 (configuration not stated) | 2% | -1 | 14µM* | -15% | -16% | -6%
SMILES | GAA glycogen mod | GLA inh pH 4.5 | N370S GC | aGlu spleen mod | GLA spleen mod | GAA inhib
C#CCOCCOCCOCCNc1nc(N2CCN(C(=O)CCCCCCCCCCNC(=O)Cn3cc(C[C@@H](C)O)nn3)CC2)nc(N2CCN(C(=O)CCCCCCCCCCNC(=O)Cn3cc(C[C@@H](C)O)nn3)CC2)n1 | . | . | -27% | . | . | .
COc1ccc(NC(=S)NNC(=S)Nc2cccc(C(F)(F)F)c2)cc1 | 4.5µM* | -12 | -19% | 4% | -5% | -6%
O=C1c2ccccc2C(=O)N1OCc1cccc(Cl)c1 | 6% | 12 | 3% | -4% | 4% | -6%
COCCNC(=O)NC1(C(F)(F)F)Oc2ccc(Cl)cc2O1 (configuration not stated) | -19% | 5 | 16% | -2% | -2% | -9%
CCOC(=O)c1c(OCC)[nH]c2ccc(O)cc12 | 6.3µM* | 5 | ? | -4% | 4% | -4%
Cc1nc(Nc2ccc(O)cc2)c2c3c(sc2n1)CCCC3 | 14µM* | -5 | 11µM* | 8% | 10% | -9%
Oc1ccc(-c2nc(-c3ccc(O)c(O)c3)cs2)cc1 | 11µM* | -2 | -18% | 1% | 6% | -9%
CCCCCCNC(=O)Nc1ccc(S(=O)(=O)Nc2ccc(CCNC[C@H](O)COc3ccc(O)cc3)cc2)cc1 | . | -13 | 7.9µM* | -13% | 0% | .
O=C(/C=C/c1ccc(O)c(O)c1)NC(=O)c1ccccc1O | 3.5µM* | -5 | -24% | 4% | 11% | .
CCCNC(=O)OC[C@@H]1O[C@H](CCO/N=C\[C@@H](C)[C@H](OCc2ccccc2)C(C)C)C=C[C@@H]1Oc1ccc(OC)cc1 | . | . | -3%[12.8 µM] | -6%[17.4 µM] | -3%[17.5 µM] | .
Oc1ccc(NC(=S)Nc2ccccc2)cc1 | 11µM*! | 22 | ? | -2% | 2% | 3%
CCOC(=O)c1c(/N=C/c2ccccc2O)sc2c1CCC2 | 18µM* | 0 | 1% | 0% | 4% | 4%
O=C(CSc1ncc(C(F)(F)F)cc1Cl)N1CCN(S(=O)(=O)c2ccccc2)CC1 | ? | -8 | . | -30% | 5% | 35µM*
Nc1cc(-c2ccccc2)ccc1O | 10µM* | 1 | -7% | -2% | 1% | -6%
CN1C(=O)/C(=C/c2ccc(O)c([N+](=O)[O-])c2)NC1=S | 4% | -2 | -9% | -5% | -6% | -2%
O=C(CSc1cn(CCNC(=O)c2cccc(C(F)(F)F)c2)c2ccccc12)Nc1ccc2c(c1)OCCO2 | 35µM* | . | . | . | . | .
CN(C)c1c(N)c(=O)oc2ccccc12 | ? | -6 | 1% | 8% | 13% | 9%
